These results are taken from PubChem BioAssay (Tox21).

Test [1] can be described thus: Nuclear factor erythroid 2-related factor 2/antioxidant responsive element (Nrf2/ARE) small molecule agonists: qHTS cell viability counter screen in human keratinocytes (AID 1919968; active means well fitted curve in the direction sought with a large enough effect in the repeat runs; an effect the other way counts as inactive or inconclusive; further: nearly all actives have a fitted effect of over 55% in size). The gist of the method: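 Cytotoxicity was multiplexed with the Nrf2/ARE luciferase assay in the same wells. Stably transfected HaCaT keratinocytes were treated with test compounds for 23 h at 37 C. Cell viability was then measured by CellTiter-Fluor fluorescence.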

The nature of test [2]: Nuclear factor erythroid 2-related factor 2/antioxidant responsive element (Nrf2/ARE) small molecule agonists: luciferase reporter gene qHTS assay in human keratinocytes (AID 1919969). Further: nearly all actives have a fitted effect of over 35% in size. Further: potency means the concentration at half of the fitted maximal effect. In general terms: In a reporter assay the amount or activity of a reporter protein is the signal.
The target in test [3] is Gonadotropin-releasing hormone receptor (Homo sapiens) (UniProt P30968). The test can be described thus: Human gonadotropin-releasing hormone receptor (GnRHR) small molecule agonists, calcium flux assay in GnRHR-HEK293 cells (AID 1920063). Further: nearly all actives have a fitted effect of over 35% in size. The procedure, abridged: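 Agonist activity was measured as intracellular calcium flux in HEK293 cells engineered to stably express human GnRHR. After dye loading for 1 hour at 37 C, compounds in DMSO were added and fluorescence was followed for 3 minutes.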
For orientation: Calcium assays in cells follow changes in intracellular calcium, usually with a dye or a luminescent sensor.

Test [4] concerns the target KiSS-1 receptor (Homo sapiens) (UniProt Q969F8). The test can be described thus: Human kisspeptin (KISS1R) small molecule agonists, calcium flux assay in KISS1R-HEK293 cells (AID 1920064; active means well fitted curve in the direction sought with a large enough effect in the repeat runs; an effect the other way counts as inactive or inconclusive). The gist of the method: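 Agonist activity is monitored as intracellular calcium rise in engineered HEK293 cells carrying human KISS1R. Cells are dye-loaded for 1 h at 37 C before compound addition, and fluorescence is recorded for 3 min.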

The nature of test [5]: G protein-coupled receptor (GPCR) small molecule agonists, calcium flux assay: HEK293 wild type cell line counter screen (AID 1920065). The gist of the method: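 Seed cells, incubate 18 h (37 C, 5% CO2); add calcium dye, 1 h at 37 C; pin-transfer compounds, ATP control or DMSO; read fluorescence 480/540 nm each second for 3 min.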
Test [6] is described as follows: p53 small molecule agonists, cell-based qHTS assay with human liver microsomes: qHTS cell viability counter screen (AID 1963579). Further: nearly all actives have a fitted effect of over 45% in size. The gist of the method:
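Seed p53RE-bla cells at 4,000 per well; incubate 5 h at 37 C; add compound, human liver microsomes and NADPH; incubate 16 h at 37 C; add CellTiter-Glo; after 30 min at room temperature, read luminescence.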

Test [7] in a line: p53 small molecule agonists, cell-based qHTS assay with rat liver microsomes: qHTS cell viability counter screen (AID 1963580). Further: nearly all actives have a fitted effect of over 45% in size. The procedure, abridged:
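Counter screen for cytotoxicity under metabolic activation: rat liver microsomes and NADPH, 0.5 mg/mL final each, added with compounds to p53RE-bla HCT-116 cells; 16 h at 37 C, then ATP luminescence read.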
(Quantitative high-throughput screening tests each substance at several concentrations.)

The nature of test [8]: p53 small molecule agonists, cell-based qHTS assay: qHTS cell viability counter screen (AID 1963581). Further: nearly all actives have a fitted effect of over 45% in size. The gist of the method: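 Viability was counter-screened in parallel with the p53 agonist reporter by measuring intracellular ATP luminescence in the same HCT-116 p53RE-bla wells after 16 h compound treatment at 37 C.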
A short description of test [9]: p53 small molecule agonists, cell-based qHTS assay (AID 1963582; active means well fitted activation curve with a large enough effect in the signal ratio in the repeat runs, not every such curve was filed as active; the % refers to the signal ratio). The procedure, abridged:
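Cells carrying a p53-responsive bla reporter are treated with test compounds for 16 h at 37 C; beta-lactamase activity is then detected with LiveBLAzer B/G FRET substrate after 2 h at room temperature.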

Test [10] has as its target 5-hydroxytryptamine receptor 2A (Homo sapiens) (UniProt P28223). The test can be described thus: 5-hydroxytryptamine receptor 2A (HTR2A) small molecule antagonists, cell-based qHTS assay (AID 1963586). Further: nearly all actives have a fitted effect of over 45% in size. The procedure, abridged: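 CHO cells stably expressing human HTR2A were plated for 18 h at 37 C, then loaded with calcium dye for 1 h. Compounds were preincubated 5 min at room temperature before DOI (4 nM solution) was added. Kinetic fluorescence was read for 3 min.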

Test [11] has the same target. The test can be described thus: 5-hydroxytryptamine receptor 2A (HTR2A) small molecule agonists, cell-based qHTS assay (AID 1963587). Further: nearly all actives have a fitted effect of over 30% in size. The procedure, abridged:
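HTR2A-CHO cells, plated 18 h at 37 C/5% CO2, dye-loaded 1 h at 37 C; compounds in DMSO added by pin tool (agonist mode). Intracellular calcium flux read as kinetic fluorescence on FDSS over 2 min at 1 s intervals.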

The target of test [12] is Muscarinic acetylcholine receptor M1 (Homo sapiens) (UniProt P11229). The test can be described thus: Cholinergic receptor muscarinic 1 (CHRM1) small molecule agonists, cell-based qHTS assay (AID 1963589). Further: nearly all actives have a fitted effect of over 35% in size. The gist of the method: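 Cells were plated and incubated 18 h at 37 C/5% CO2, loaded with calcium dye for 1 h at 37 C, then treated with compounds in DMSO. Fluorescence was recorded kinetically at 1 sec intervals.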

Test [13] is described as follows: cAMP Responsive Elements (CRE) small molecule agonists, cell-based qHTS assay (AID 1963590). The procedure, abridged: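 Cells carrying a CRE-driven beta-lactamase reporter (HEK 293T) are seeded, incubated overnight (18 h), and treated with test compounds for 3 h at 37 C; reporter activity is then detected with a FRET substrate after 2 h at room temperature.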
A short description of test [14]: cAMP Responsive Elements (CRE) small molecule antagonists, cell-based qHTS assay (AID 1963591; active means well fitted inhibition curve with a large enough effect in the signal ratio in the repeat runs, not every such curve was filed as active; the % refers to the signal ratio). The gist of the method: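 Cells (CRE-bla HEK 293T, DMEM with 10% dialyzed FBS and 25 mM HEPES) are seeded and incubated 18 h. Compounds are added with NKH477 agonist at 0.25 uM final for 3 h, then FRET substrate for 2 h.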
In test [15] the target is Beta-2 adrenergic receptor (Homo sapiens) (UniProt P07550). The test can be described thus: Adrenergic beta2 receptor (ADRB2) small molecule antagonists, cell-based qHTS assay (AID 1963592). Further: series mostly up to about 92 µM; nearly all actives have a fitted effect of over 50% in size. The procedure, abridged: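 Assay format: CHO-ADRB2 cells, 18-20hr seeding at 37C/5% CO2, then compound plus 1nM isoproterenol agonist mix for 0.5hr RT. Homogeneous time-resolved fluorescence cAMP detection after 1hr, expressed as 665/615 nm ratio.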

Test [16] concerns the target D(2) dopamine receptor (Homo sapiens) (UniProt P14416). Kind of test: Dopamine D2 receptor (DRD2) small molecule antagonists, cell-based qHTS assay (AID 1963595; active means well fitted inhibition curve with a large enough effect in the signal ratio in the repeat runs, with a control signal flat; the % refers to the signal ratio). The gist of the method: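 Antagonist mode in DRD2-HEK293 cells: after compound addition with 0.1 mM Ro20-1724, cells received quinpirole (12 nM) and NKH477 (200 nM) for 30 min at room temperature; HTRF cAMP read after 1 h detection.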

Test [17] in a line: p53 small molecule agonists, cell-based qHTS assay with rat liver microsomes (AID 1963578). The gist of the method: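 Fluorescence from a beta-lactamase reporter under a p53 response element was measured after cells had been incubated 16 h at 37 C with test compound and rat liver microsomes plus NADPH (0.5 mg/mL final each).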
Test [18] addresses Muscarinic acetylcholine receptor M1 (Homo sapiens) (UniProt P11229). Kind of test: Cholinergic receptor muscarinic 1 (CHRM1) small molecule antagonists, cell-based qHTS assay (AID 1963588). Further: nearly all actives have a fitted effect of over 40% in size. The gist of the method:
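Compounds were tested at 15 concentrations in three independent runs. Dye-loaded CHRM1-CHO cells were exposed 5 min at room temperature before stimulation by acetylcholine added at 50nM. Intracellular calcium was read kinetically on FDSS for 3 min.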

Test [19] has as its target Beta-2 adrenergic receptor (Homo sapiens) (UniProt P07550). The test can be described thus: Adrenergic beta2 receptor (ADRB2) small molecule agonists, cell-based qHTS assay (AID 1963593). Further: potency means the concentration at half of the fitted maximal effect.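 On activation: CHO cells stably overexpressing human ADRB2.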 The gist of the method: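 CHO cells stably over-expressing ADRB2 were plated overnight at 37C, then dosed with compounds plus a stimulation mix containing 100uM IBMX and 25uM Ro-20-1724 for 0.5hr at room temperature. cAMP was measured by HTRF competition, 1hr.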

The target in test [20] is D(2) dopamine receptor (Homo sapiens) (UniProt P14416). Kind of test: Dopamine D2 receptor (DRD2) small molecule agonists, cell-based qHTS assay (AID 1963594). Further: nearly all actives have a fitted effect of over 35% in size. The gist of the method:
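HEK293 cells stably expressing DRD2 were cultured 24 h at 37 C, then given Ro20-1724 (0.1 mM final) and compounds for 10 min at room temperature. NKH477 (200nM) was then added for 30 min. cAMP was read by HTRF.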

Records with an inconclusive call do not appear. Some structures have more than one record in an assay (separate samples or runs), and their calls can disagree. The source made the active and inactive calls. Unless noted, the call rests on the fitted dose curve.

D(2) dopamine receptor (Homo sapiens), sequence (P14416 whole entry, looked up): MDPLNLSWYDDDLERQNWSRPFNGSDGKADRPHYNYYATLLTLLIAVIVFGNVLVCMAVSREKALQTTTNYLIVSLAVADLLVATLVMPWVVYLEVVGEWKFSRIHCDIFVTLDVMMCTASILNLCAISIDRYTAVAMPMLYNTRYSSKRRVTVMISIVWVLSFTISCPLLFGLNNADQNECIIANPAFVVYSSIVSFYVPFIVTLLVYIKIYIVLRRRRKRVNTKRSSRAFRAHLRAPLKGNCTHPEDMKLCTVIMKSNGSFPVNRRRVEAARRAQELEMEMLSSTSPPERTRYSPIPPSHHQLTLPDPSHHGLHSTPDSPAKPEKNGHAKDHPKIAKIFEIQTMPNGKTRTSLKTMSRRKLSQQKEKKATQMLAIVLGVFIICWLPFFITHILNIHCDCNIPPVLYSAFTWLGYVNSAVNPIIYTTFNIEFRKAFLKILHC
KiSS-1 receptor (Homo sapiens), sequence (Q969F8 whole entry, looked up): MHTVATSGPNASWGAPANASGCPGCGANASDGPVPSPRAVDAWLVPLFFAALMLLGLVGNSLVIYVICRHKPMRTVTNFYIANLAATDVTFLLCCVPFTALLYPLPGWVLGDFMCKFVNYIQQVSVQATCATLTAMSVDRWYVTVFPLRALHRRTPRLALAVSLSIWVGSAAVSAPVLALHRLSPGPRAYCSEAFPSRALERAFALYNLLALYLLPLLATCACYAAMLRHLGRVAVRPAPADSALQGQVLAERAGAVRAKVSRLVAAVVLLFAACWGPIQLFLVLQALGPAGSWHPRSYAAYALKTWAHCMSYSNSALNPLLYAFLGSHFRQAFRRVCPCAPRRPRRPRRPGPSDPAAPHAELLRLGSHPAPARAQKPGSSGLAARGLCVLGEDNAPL
Muscarinic acetylcholine receptor M1 (Homo sapiens), sequence (P11229 whole entry, looked up): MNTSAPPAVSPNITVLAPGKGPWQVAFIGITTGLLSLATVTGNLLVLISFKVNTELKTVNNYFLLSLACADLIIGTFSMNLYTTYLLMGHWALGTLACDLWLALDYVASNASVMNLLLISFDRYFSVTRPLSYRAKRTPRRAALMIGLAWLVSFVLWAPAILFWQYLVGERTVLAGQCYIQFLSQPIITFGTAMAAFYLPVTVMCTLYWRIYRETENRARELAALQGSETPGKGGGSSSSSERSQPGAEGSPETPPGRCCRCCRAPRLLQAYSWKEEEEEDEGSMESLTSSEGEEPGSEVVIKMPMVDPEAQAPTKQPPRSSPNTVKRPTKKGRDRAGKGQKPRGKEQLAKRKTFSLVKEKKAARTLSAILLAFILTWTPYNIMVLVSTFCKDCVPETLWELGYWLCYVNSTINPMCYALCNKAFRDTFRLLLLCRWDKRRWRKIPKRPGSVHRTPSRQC
Beta-2 adrenergic receptor (Homo sapiens), sequence (P07550 whole entry, looked up): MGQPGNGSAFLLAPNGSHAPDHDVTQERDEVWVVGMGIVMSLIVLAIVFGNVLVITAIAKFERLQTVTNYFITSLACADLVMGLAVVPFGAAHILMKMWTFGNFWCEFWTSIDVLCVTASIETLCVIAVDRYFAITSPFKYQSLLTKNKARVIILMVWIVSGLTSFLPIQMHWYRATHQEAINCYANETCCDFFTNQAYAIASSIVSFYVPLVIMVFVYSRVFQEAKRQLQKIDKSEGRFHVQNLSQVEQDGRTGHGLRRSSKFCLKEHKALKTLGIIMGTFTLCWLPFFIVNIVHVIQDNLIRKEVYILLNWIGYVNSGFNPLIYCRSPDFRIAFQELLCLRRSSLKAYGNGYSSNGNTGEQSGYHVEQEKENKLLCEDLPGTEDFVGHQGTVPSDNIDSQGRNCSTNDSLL
5-hydroxytryptamine receptor 2A (Homo sapiens), sequence (P28223 whole entry, looked up): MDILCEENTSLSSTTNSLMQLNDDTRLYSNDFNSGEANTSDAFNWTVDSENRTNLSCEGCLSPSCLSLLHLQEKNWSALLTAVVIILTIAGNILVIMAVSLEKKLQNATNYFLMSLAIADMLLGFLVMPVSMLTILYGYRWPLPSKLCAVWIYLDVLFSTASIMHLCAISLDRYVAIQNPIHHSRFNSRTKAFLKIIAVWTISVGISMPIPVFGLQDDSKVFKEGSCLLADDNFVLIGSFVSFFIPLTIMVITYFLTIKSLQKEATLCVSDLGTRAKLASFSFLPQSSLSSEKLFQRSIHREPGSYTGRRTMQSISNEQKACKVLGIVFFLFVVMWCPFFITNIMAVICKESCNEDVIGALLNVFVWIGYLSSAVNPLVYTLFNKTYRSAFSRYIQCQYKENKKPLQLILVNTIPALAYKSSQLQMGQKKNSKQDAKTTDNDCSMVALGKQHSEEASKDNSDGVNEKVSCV
Gonadotropin-releasing hormone receptor (Homo sapiens), sequence (P30968 whole entry, looked up): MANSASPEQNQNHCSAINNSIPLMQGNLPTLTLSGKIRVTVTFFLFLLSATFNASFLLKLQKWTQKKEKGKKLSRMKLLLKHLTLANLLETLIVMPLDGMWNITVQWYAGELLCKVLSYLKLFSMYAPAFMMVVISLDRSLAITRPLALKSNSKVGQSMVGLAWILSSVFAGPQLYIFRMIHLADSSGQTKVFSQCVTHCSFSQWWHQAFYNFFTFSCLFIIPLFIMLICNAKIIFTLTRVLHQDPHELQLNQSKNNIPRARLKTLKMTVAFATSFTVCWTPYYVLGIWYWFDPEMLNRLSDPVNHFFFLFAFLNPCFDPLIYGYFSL

Take `COCCCC/C(=N\OCCN)c1ccc(C(F)(F)F)cc1`: the Potency entry in test [1], in [2], in test [3], in [4], in [5] and in test [6] was “inactive” in each case. In addition, the Potency entry in [7], in test [8], in test [9], in [10], in test [11] and in test [12] was “inactive” in each case. Further, the Potency entry in test [13], in test [14], in test [15] and in [16] was “inactive” throughout.

As for `CC(=O)OCCOCCOCCOC(C)=O`, the Potency result in test [1], in [2], in [3], in test [4], in test [5] and in test [17] was “inactive” throughout. In addition, the Potency entry in [8], in [9], in test [10], in test [11], in test [18] and in test [12] was “inactive” throughout. Also, the Potency entry in test [13], in test [14], in test [15], in test [20] and in test [16] was “inactive” throughout. In addition, the Potency in [19] was 53.8 µM (active) and inactive.

`Cc1ccc2n[nH]nc2c1`: the Potency result in test [1], in test [2], in test [3], in test [4], in test [5] and in test [6] was “inactive” each time. For the same molecule, the Potency entry in test [7], in test [8], in test [9], in [10], in [11] and in [18] was “inactive” throughout. In addition, the Potency result in test [12], in test [13], in test [15], in [19], in test [20] and in [16] was “inactive” throughout.

`COC(=O)CCC(=O)O`: the Potency entry in test [1], in test [2], in test [3], in test [4], in test [5] and in [6] was “inactive” in each case. The Potency result in test [7], in [8], in test [9], in test [10], in test [11] and in test [18] was “inactive” each time. Also, the Potency entry in test [12], in test [13], in [14], in [15], in test [19] and in [16] was “inactive” throughout.

For `O=C(O)c1ccccc1[N+](=O)[O-]`, the Potency result in [1], in [2], in test [3], in test [4], in test [5] and in test [6] was “inactive” in each case. Besides, the Potency result in [7], in test [8], in [9], in [10], in test [11] and in test [18] was “inactive” each time. The Potency result in test [12], in [14], in test [15] and in test [16] was “inactive” in each case.

For the molecule `CCC(C)NC(N)=O` (stereo not drawn), the Potency entry in [1], in test [2], in test [3], in [4], in [5] and in [6] was “inactive” each time. Besides, the Potency result in test [7], in [8], in [9], in test [10], in test [11] and in test [18] was “inactive” throughout. The Potency entry in test [13], in test [14], in test [15], in [19], in [20] and in [16] was “inactive” in each case.

Regarding `CC(=O)CC/C=C(\C)CC/C=C(\C)CC/C=C(\C)CCC=C(C)C`, the Potency entry in test [1], in test [3], in test [4], in test [5], in [6] and in [7] was “inactive” each time. In addition, the Potency entry in test [8], in test [9], in test [10], in test [11], in test [18] and in [12] was “inactive” in each case. Moreover, the Potency entry in [13], in test [14] and in test [16] was “inactive” throughout. For the same molecule, in [2], the Potency was 26.6 µM (active).

For `CC1CC(OC(=O)c2ccccc2O)CC(C)(C)C1` (stereo not drawn), the Potency entry in test [1], in test [3], in [4], in test [5], in test [6] and in [7] was “inactive” in each case. Also, the Potency entry in test [8], in [9], in [10], in [11], in test [12] and in [13] was “inactive” each time. Also, the Potency entry in [14], in test [15], in test [19], in test [20] and in [16] was “inactive” in each case. In addition, in [2], the Potency was 61.1 µM (active).
